Data published in PubChem BioAssay (EPA / NIEHS).
Calls of active or inactive are those of the source. Rule for the calls: active = hit-call score of the fitted dose curve at least 0.9, where 1 is the maximum; inactive = score below 0.9.

What was measured:
[1] = ATG_CRE_CIS: Attagene CIS-FACTORIAL HepG2 Assay for human cAMP Responsive Element (CRE) binding protein 3 (AID 2282926); conditions: HepG2 CRE cis-reporter, Attagene multiplexed mRNA; actives raise or lower the signal
Procedure, shortened: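 Assay format: transient reporter transfection of HepG2, 24 h treatment, total RNA isolation with DNase I step. Reporter abundance read by fluorescence after PCR and capillary separation; DMSO-normalised gain or loss fitting.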

[2] = target: CCAAT/enhancer-binding protein beta (Homo sapiens) (UniProt P17676); assay: ATG_C_EBP_CIS: Attagene CIS-FACTORIAL HepG2 Assay for human CCAAT/Enhancer Binding Protein (C/EBP) beta (AID 2282927); conditions: HepG2 Attagene cis-factorial transcription factor reporter; actives raise or lower the signal
Chain of CCAAT/enhancer-binding protein beta (Homo sapiens) (P17676 whole entry, looked up): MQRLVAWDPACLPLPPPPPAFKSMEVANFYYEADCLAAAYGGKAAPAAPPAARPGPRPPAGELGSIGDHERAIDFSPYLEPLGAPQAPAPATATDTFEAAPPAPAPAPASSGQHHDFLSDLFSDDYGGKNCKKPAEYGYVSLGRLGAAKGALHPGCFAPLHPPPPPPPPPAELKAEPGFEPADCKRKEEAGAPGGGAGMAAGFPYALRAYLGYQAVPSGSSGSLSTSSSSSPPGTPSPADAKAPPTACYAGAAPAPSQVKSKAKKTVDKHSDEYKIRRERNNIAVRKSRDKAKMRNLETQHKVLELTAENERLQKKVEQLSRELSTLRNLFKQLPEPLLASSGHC
Procedure, shortened: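 HepG2 transiently transfected with multiplexed reporter units under cis-regulatory promoters reporting endogenous C/EBPb activity. After 24 h exposure, reporter mRNA assayed by RT-PCR, fluorescent labelling, HpaI digestion and capillary electrophoresis; bidirectional fitting versus DMSO.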

[3] = ATG_CMV_CIS: Attagene CIS-FACTORIAL HepG2 Assay for human CMV (Internal Marker) (AID 2282928); conditions: HepG2 CMV promoter reporter, transcription factor profiling; actives raise or lower the signal;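 note: endpoint acts as a background internal control marker rather than a target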
Procedure, shortened: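 Readout: fluorescent reporter cDNA fragments separated by capillary electrophoresis after RT-PCR and HpaI cut. Cells: HepG2 carrying transfected cis-promoter reporter constructs, dosed 24 h. Endpoint serves as background internal-marker control, fit bidirectionally versus DMSO.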

[4] = target: Aryl hydrocarbon receptor (Homo sapiens) (UniProt P35869); assay: ATG_Ahr_CIS: Attagene CIS-FACTORIAL HepG2 Assay for human Aryl Hydrocarbon Receptor (Ahr) (AID 2282930); conditions: HepG2 AhR cis-factorial reporter transcription; actives raise or lower the signal
Chain of Aryl hydrocarbon receptor (Homo sapiens) (P35869 whole entry, looked up): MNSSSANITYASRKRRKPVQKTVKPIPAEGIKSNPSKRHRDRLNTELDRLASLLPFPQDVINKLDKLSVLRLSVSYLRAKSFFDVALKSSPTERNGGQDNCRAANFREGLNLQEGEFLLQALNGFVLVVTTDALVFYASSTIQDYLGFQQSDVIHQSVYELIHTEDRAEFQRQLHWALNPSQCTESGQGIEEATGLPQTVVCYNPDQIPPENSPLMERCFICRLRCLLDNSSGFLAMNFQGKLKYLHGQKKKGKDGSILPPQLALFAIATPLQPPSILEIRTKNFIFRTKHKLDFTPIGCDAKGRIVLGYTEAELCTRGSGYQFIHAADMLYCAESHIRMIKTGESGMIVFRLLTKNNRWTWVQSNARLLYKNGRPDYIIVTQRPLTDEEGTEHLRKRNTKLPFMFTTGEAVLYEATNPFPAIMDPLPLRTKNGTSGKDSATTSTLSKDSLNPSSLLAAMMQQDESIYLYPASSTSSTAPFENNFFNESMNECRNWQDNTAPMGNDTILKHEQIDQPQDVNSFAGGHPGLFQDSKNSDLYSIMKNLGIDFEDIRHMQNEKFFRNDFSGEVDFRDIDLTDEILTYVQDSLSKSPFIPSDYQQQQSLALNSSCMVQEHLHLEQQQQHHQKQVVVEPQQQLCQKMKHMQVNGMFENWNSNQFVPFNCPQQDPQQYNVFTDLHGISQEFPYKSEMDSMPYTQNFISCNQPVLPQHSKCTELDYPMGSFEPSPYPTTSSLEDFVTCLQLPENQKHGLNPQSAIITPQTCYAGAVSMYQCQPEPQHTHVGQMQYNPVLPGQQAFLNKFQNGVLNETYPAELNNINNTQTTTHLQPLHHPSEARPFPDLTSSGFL
Procedure, shortened: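 HepG2 cells transiently transfected with cis-element-driven multiplexed reporter units; endogenous AhR activity read as reporter mRNA 24 h after dosing, via RT-PCR, 6-FAM labelling, HpaI digestion and capillary electrophoresis. Bidirectional fit relative to DMSO.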

[5] = ATG_AP_1_CIS: Attagene CIS-FACTORIAL HepG2 Assay for human Activator Protein 1 (AP-1) (AID 2282931); conditions: HepG2 Attagene cis-factorial AP-1 reporter mRNA; actives raise or lower the signal
Procedure, shortened: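 Multiplexed HepG2 reporter assay, 24 h dosing. mRNA induction detected by RT-PCR plus capillary electrophoresis. Activity fitted in both directions against DMSO.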

[6] = ATG_AP_2_CIS: Attagene CIS-FACTORIAL HepG2 Assay for human Activator Protein 2 (AP-2) (AID 2282932); conditions: HepG2 AP-2 cis-reporter, Attagene transcription factor profiling; actives raise or lower the signal
Procedure, shortened: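 Read-out: fluorescent reporter mRNA via RT-PCR and capillary electrophoresis, 24 h post-dose in transiently transfected HepG2. Endogenous factors drive cis-promoter reporters; gain or loss of signal fitted bidirectionally against DMSO.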

[7] = ATG_BRE_CIS: Attagene CIS-FACTORIAL HepG2 Assay for human Bone Morphogenetic Protein (BMP) Response Element (BRE) (AID 2282933); conditions: HepG2 BMP response element reporter, Attagene transcription factor profiling; actives raise or lower the signal
Procedure, shortened: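 HepG2 cells transiently transfected with multiplexed cis-element reporter units were dosed with chemical for 24 h. Reporter mRNA was measured by RT-PCR with fluorescent labelling, HpaI digestion and capillary electrophoresis; bidirectional fitting relative to DMSO.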

[8] = target: Retinoic acid receptor alpha (Homo sapiens) (UniProt P10276); assay: ATG_DR5_RAR_CIS: Attagene CIS-FACTORIAL HepG2 Assay for human Retinoic Acid Receptor Alpha (RARE), DR5 submotif (AID 2282934); conditions: HepG2 Attagene cis-factorial RARE DR5 reporter, mRNA; actives raise or lower the signal;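 for AC50: reporter responds to endogenous RAR alpha beta and gamma in HepG2 not RARA alone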
Chain of Retinoic acid receptor alpha (Homo sapiens) (P10276 whole entry, looked up): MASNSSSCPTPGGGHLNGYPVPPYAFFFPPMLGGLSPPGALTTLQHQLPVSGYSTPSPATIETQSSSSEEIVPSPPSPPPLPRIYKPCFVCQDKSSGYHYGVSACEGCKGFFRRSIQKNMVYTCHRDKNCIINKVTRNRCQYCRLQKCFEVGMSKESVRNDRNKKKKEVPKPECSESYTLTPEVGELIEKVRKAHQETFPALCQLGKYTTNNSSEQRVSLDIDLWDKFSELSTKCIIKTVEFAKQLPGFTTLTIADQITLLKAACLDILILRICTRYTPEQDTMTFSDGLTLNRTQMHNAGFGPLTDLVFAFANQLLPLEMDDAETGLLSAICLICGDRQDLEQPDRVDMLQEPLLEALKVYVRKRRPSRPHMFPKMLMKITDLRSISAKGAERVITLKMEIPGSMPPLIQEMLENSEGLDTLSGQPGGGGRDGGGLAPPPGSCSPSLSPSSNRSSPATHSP
Procedure, shortened: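 HepG2 cells transiently transfected with multiplexed reporter units; DR5 cis-element drives reporter through endogenous transcription factors. After 24 h dosing, reporter mRNA quantified by RT-PCR, fluorescent labeling, HpaI digestion and capillary electrophoresis; bidirectional fitting versus DMSO.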

[9] = target: Transcription factor E2F1 (Homo sapiens) (UniProt Q01094); assay: ATG_E2F_CIS: Attagene CIS-FACTORIAL HepG2 Assay for human E2F Transcription Factor 1 (AID 2282935); conditions: HepG2 Attagene cis-reporter, E2F reporter RNA transcripts; actives raise or lower the signal
Chain of Transcription factor E2F1 (Homo sapiens) (Q01094 whole entry, looked up): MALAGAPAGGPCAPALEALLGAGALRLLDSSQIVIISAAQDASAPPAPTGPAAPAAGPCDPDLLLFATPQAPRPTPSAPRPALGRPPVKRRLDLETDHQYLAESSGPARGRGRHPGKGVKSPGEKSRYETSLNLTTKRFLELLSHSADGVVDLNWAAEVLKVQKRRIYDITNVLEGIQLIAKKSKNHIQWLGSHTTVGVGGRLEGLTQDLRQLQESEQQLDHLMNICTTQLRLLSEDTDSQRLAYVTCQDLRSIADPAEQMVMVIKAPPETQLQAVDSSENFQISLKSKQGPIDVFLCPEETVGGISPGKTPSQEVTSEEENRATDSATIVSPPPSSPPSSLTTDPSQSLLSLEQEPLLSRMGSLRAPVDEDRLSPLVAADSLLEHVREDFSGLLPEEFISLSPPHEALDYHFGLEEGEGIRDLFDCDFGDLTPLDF
Procedure, shortened: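 Transient MRTU transfection of HepG2; 24 h compound exposure; RNA → oligo(dT) RT → PCR → FAM label → HpaI cut → CE fluorescence. Gain/loss of signal fit against DMSO.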

[10] = ATG_E_Box_CIS: Attagene CIS-FACTORIAL HepG2 Assay for human Enhancer Box (E-box) (AID 2282936); conditions: HepG2 E-box cis-reporter transcription, actives raise or lower the signal
Procedure, shortened: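 Transiently transfected HepG2, endogenous TF-driven reporters, 24 h dosing. Readout: RT-PCR plus capillary electrophoresis of fluorescent reporter fragments. Gain or loss of signal fitted bidirectionally against DMSO baseline.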

[11] = ATG_M_61_CIS: Attagene CIS-FACTORIAL HepG2 Assay for M61 Transcription Factor (Internal Marker) (AID 2282937); conditions: HepG2 Attagene CIS-FACTORIAL M61 internal marker reporter; actives raise or lower the signal
Procedure, shortened: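 Endogenous transcription factor activity in HepG2 is read through transiently transfected cis-element reporter units. After 24 h dosing, RNA undergoes reverse transcription, PCR and primer extension with 6-FAM before capillary electrophoresis; DMSO-referenced bidirectional fit.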

[12] = ATG_EGR_CIS: Attagene CIS-FACTORIAL HepG2 Assay for human Early Growth Response 1 (EGR1) (AID 2282938); conditions: HepG2 Attagene CIS-FACTORIAL EGR reporter mRNA; actives raise or lower the signal
Procedure, shortened: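 Activity is taken as induction or loss of reporter mRNA versus DMSO, fitted bidirectionally. Transcripts from cis-regulated reporter units in transiently transfected HepG2 were measured after 24 h by RT-PCR with capillary electrophoresis.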

[13] = ATG_M_19_CIS: Attagene CIS-FACTORIAL HepG2 Assay for M19 Transcription Factor (Internal Marker) (AID 2282939); conditions: HepG2 Attagene CIS-FACTORIAL M19 internal marker reporter; actives raise or lower the signal
Procedure, shortened: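 HepG2 cells transiently transfected with cis-regulated multiple reporter transcription units were dosed for 24 h; reporter mRNA was quantified by RT-PCR, 6-FAM primer-extension labelling, HpaI digestion and capillary electrophoresis, with bidirectional fitting against DMSO baseline.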

[14] = ATG_ERE_CIS: Attagene CIS-FACTORIAL HepG2 Assay for Estrogen Response Element (ERE) (AID 2282940); conditions: HepG2 ERE cis-reporter, Attagene RNA transcript; actives raise or lower the signal
Procedure, shortened: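 HepG2 cells transiently transfected with cis-promoter-driven multiplexed reporter transcription units report endogenous TF activity. After 24 h compound exposure, reporter mRNA is quantified by RT-PCR with capillary electrophoresis fluorescence; bidirectional fitting versus DMSO baseline.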

[15] = ATG_Ets_CIS: Attagene CIS-FACTORIAL HepG2 Assay for human Erythroblast Transformation Specific (ETS) (AID 2282941); conditions: HepG2 ETS cis-reporter transcription, actives raise or lower the signal
Procedure, shortened: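 RT-PCR/capillary electrophoresis fluorescence read-out of reporter mRNA; HepG2 transient multi-reporter transfection; 24 h compound exposure; gain or loss of signal fitted bidirectionally relative to DMSO.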

[16] = target: Hepatocyte nuclear factor 3-beta (Homo sapiens) (UniProt Q9Y261); assay: ATG_FoxA2_CIS: Attagene CIS-FACTORIAL HepG2 Assay for human Forkhead box A2 (FOXA2) (AID 2282942); conditions: HepG2 cis-reporter transcription factor activity, 24 h; actives raise or lower the signal
Chain of Hepatocyte nuclear factor 3-beta (Homo sapiens) (Q9Y261 whole entry, looked up): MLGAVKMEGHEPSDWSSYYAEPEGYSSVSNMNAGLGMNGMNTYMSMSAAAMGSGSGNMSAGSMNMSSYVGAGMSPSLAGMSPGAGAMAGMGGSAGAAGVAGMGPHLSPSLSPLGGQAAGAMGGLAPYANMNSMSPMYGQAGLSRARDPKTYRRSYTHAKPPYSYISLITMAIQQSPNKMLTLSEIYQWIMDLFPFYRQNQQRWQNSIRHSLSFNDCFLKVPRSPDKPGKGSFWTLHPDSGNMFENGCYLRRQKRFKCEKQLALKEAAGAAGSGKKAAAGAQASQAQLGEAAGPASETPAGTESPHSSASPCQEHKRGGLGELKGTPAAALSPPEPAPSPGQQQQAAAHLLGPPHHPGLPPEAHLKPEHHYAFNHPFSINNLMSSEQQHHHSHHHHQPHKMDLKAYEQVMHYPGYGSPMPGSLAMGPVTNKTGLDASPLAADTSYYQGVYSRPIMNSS
Procedure, shortened: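 Reporter transcript induction is measured by fluorescence after capillary electrophoresis of RT-PCR products from HepG2 cells exposed 24 h. Cis-regulated reporter units report endogenous factor activity; curves fitted both directions against DMSO.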

[17] = ATG_FoxO_CIS: Attagene CIS-FACTORIAL HepG2 Assay for human Forkhead box O (FoxO) (AID 2282943); conditions: HepG2 Attagene cis-reporter, FoxO element, mRNA; actives raise or lower the signal
Procedure, shortened: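 HepG2 cells transiently transfected with cis-element-driven reporter units report endogenous FoxO activity. After 24 h chemical exposure, reporter mRNA quantified by RT-PCR, fluorescent labeling, HpaI digestion and capillary electrophoresis; bidirectional fit versus DMSO.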

[18] = ATG_GATA_CIS: Attagene CIS-FACTORIAL HepG2 Assay for human GATA Binding Protein (AID 2282944); conditions: HepG2 GATA cis-element reporter, Attagene multiplex mRNA; actives raise or lower the signal
Procedure, shortened: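 HepG2 cells transiently transfected with multiplexed cis-element reporter units reflecting endogenous transcription factor activity; reporter mRNA measured after 24 h dosing by RT-PCR, 6-FAM labeling, HpaI digestion and capillary electrophoresis. Bidirectional fitting versus DMSO baseline.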

[19] = ATG_GLI_CIS: Attagene CIS-FACTORIAL HepG2 Assay for human Zinc Finger Protein GLI1 (AID 2282945); conditions: HepG2, Attagene cis-factorial reporter mRNA, GLI element; actives raise or lower the signal
Procedure, shortened: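 Transiently transfected HepG2 cells report endogenous transcription factor activity via cis-element-driven reporter units. After 24 h compound exposure, reporter mRNA was measured by RT-PCR with capillary electrophoresis; bidirectional fitting against DMSO baseline.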

[20] = ATG_DR4_LXR_CIS: Attagene CIS-FACTORIAL HepG2 Assay for human Liver X Receptor (LXR), DR4 submotif (AID 2282929); conditions: HepG2 Attagene DR4 cis-reporter, mRNA transcription; actives raise or lower the signal
Procedure, shortened: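 Fluorescence intensity of labelled reporter cDNA fragments, separated by capillary electrophoresis, gives the signal. HepG2 cells bearing cis-regulated reporter constructs were treated 24 h; activity fitted bidirectionally relative to DMSO negative control.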

Measured: AC50

COP(=O)(OC)OC(Br)C(Cl)(Cl)Br (stereo unspecified)
not listed: [20]
inactive: all other assays above

CON=C(C(=O)OC)c1ccccc1CON=C(C)c1cccc(C(F)(F)F)c1
active: [2] 66.7 µM | [20] 24 µM | [10] 12.5 µM
not listed: [7] | [14] | [16]
inactive: all other assays above

COc1ccc(C(=CC(=O)N2CCOCC2)c2ccc(Cl)cc2)cc1OC
active: [1] 10.9 µM | [2] 5.02 µM | [7] 11.9 µM | [12] 28.4 µM | [15] 23.2 µM
not listed: [3] | [14]
inactive: all other assays above

C=C(C)[C@H]1Cc2c(ccc3c2O[C@@H]2COc4cc(OC)c(OC)cc4[C@@H]2C3=O)O1
active: [1] 0.0337 µM | [2] 0.0249 µM | [3] 0.0033 µM | [5] 0.0044 µM | [7] 0.0104 µM | [8] 0.0229 µM | [18] 1.21 µM
not listed: [14] | [16] | [20]
inactive: all other assays above

CC(C1CC1)C(O)(Cn1cncn1)c1ccc(Cl)cc1 (stereo unspecified)
active: [20] 11.3 µM
not listed: [7] | [14] | [16]
inactive: all other assays above

COP(=O)(OC)C(O)C(Cl)(Cl)Cl (stereo unspecified)
active: [1] 32 µM | [2] 50 µM | [3] 22.1 µM | [5] 35.2 µM | [7] 30.1 µM | [12] 67.3 µM
not listed: [14] | [16] | [20]
inactive: all other assays above

CCOP(=S)(OCC)Oc1cc(C)nc(C(C)C)n1
active: [3] 29.8 µM | [20] 50 µM | [4] 16.3 µM
not listed: [7] | [8] | [14] | [16]
inactive: all other assays above
